Reference: PubChem BioAssay
Activity calls are given as the source filed them.

Legend:
[1] = test system: Plasmodium falciparum Sir2 (PF13_0152, Sir2A); assay: Plasmodium falciparum Sir2A binding compounds – biochemical, small-molecule microarray, 635 nm fluorescence, primary screen (AID 1098); conditions: fluorescence 635 nm, higher = more signal;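 note: score merges spot fluorescence intensity with its signal-to-noise ratio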
[2] = probe aDKK1 binding to arrayed compounds – biochemical, biotinylated probe, 635/667 nm fluorescence, primary screen (AID 1099); conditions: small-molecule microarray, higher = more signal;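 note: score merges 667nm spot fluorescence with signal to noise across triplicate slides; reference of the scale not given here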
[3] = probe aCHRDL2 binding to arrayed compounds – biochemical, biotinylated probe, 635/667 nm fluorescence, primary screen (AID 1100); conditions: small-molecule microarray, higher = more signal
[4] = change in splice reporter luminescence, either direction, cell-based, HEK293, spliceosome inhibition project, primary screen (AID 1101); conditions: HEK293 splicing luciferase reporter, 24 h, higher = more signal, called active from +8 up or from −8 down;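 note: HEK293 cells carrying a splicing-competent luciferase reporter gene; test concentration not given here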
[5] = target: Fibroblast growth factor 10 (Homo sapiens) (UniProt O15520); assay: compounds binding fibroblast growth factor 10 – biochemical, small-molecule microarray, 635 nm fluorescence, primary screen (AID 1102); conditions: FGF10 binding, fluorescence 635 nm, higher = more signal
Chain of Fibroblast growth factor 10 (Homo sapiens) (O15520 whole entry, looked up): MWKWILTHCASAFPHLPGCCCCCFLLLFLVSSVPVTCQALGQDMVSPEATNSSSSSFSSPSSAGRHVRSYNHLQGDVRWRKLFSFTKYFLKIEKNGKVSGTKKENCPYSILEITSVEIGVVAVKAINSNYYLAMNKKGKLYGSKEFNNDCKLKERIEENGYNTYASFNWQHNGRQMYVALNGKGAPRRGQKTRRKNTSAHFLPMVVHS

[6] = test system: glycogen synthase kinase-3 (GSK3A per assay name; protocol says GSK3B); assay: compounds binding glycogen synthase kinase-3 – biochemical, small-molecule microarray, 635 nm fluorescence, GSK3A, primary screen (AID 1103); conditions: fluorescence 635 nm, higher = more signal; note: the record names both GSK3A and GSK3B
[7] = target: Epidermal growth factor receptor (Homo sapiens) (UniProt P00533); assay: compounds binding epidermal growth factor receptor – biochemical, small-molecule microarray, 635 nm fluorescence, primary screen (AID 1104); conditions: EGFR binding, higher = more signal;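 note: score merges 667 nm emission intensity with spot signal to noise over triplicate slides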
Chain of Epidermal growth factor receptor (Homo sapiens) (P00533 whole entry, looked up): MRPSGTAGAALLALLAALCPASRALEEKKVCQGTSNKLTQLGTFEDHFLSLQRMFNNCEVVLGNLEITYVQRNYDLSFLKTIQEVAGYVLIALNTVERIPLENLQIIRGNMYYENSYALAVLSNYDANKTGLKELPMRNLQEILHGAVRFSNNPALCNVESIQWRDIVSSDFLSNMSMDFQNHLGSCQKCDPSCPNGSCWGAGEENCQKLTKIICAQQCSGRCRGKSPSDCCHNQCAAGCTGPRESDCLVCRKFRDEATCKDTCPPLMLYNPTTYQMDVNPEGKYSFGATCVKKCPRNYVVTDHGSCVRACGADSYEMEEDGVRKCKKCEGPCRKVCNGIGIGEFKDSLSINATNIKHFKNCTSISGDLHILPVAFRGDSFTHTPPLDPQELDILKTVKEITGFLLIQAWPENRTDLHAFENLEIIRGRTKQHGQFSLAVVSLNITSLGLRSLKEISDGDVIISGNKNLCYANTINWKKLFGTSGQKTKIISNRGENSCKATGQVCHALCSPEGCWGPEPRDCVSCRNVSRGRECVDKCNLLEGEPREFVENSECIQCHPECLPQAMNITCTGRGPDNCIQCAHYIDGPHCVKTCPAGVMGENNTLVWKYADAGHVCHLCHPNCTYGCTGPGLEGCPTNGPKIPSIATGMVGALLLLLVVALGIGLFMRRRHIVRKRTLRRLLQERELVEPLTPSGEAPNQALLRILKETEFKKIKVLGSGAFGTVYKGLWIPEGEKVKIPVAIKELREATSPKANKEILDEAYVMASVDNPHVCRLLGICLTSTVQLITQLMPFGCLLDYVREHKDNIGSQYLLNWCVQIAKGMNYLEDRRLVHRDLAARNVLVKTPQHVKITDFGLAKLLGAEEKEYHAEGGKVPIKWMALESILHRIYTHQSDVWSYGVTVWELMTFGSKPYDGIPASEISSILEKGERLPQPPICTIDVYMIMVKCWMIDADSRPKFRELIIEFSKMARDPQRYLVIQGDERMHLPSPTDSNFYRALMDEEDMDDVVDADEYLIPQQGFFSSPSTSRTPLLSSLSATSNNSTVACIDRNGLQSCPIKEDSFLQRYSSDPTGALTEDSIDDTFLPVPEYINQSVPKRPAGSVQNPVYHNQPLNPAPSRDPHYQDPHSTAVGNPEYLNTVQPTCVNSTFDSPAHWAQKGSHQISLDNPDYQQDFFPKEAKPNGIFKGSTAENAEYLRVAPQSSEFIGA

[8] = target: Follistatin-related protein 3 (Homo sapiens) (UniProt O95633); assay: compounds binding follistatin-related protein 3 – biochemical, small-molecule microarray, 635 nm fluorescence, primary screen (AID 1105); conditions: FSTL3 binding, higher = more signal;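 note: score merges emission near 667 nm and signal to noise per printed spot across three slides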
Chain of Follistatin-related protein 3 (Homo sapiens) (O95633 whole entry, looked up): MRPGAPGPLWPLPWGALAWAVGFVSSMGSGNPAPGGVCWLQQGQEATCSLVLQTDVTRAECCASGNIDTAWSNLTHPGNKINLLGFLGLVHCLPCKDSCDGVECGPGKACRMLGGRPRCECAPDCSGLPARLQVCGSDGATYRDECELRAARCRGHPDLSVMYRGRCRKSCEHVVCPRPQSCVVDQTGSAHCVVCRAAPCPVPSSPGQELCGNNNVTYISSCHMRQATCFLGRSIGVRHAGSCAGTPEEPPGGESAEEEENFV

[9] = target: Dickkopf-related protein 1 (Homo sapiens) (UniProt O94907); assay: small molecules binding DKK1 protein – biochemical, small-molecule microarray, 635 nm fluorescence scan, primary screen (AID 1106); conditions: higher = more signal;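 note: score merges emission near 667 nm with signal to noise over three replicate slides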
Chain of Dickkopf-related protein 1 (Homo sapiens) (O94907 whole entry, looked up): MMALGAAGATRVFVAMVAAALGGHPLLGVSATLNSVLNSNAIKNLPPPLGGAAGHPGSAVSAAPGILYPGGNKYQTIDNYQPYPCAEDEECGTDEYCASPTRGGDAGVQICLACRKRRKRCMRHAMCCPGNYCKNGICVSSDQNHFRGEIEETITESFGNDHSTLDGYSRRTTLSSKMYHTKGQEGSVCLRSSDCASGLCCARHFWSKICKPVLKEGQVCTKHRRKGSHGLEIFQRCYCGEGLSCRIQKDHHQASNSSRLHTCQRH

[10] = test system: Inhibin beta A chain (activin A); assay: small molecules binding activin A – biochemical, small-molecule microarray, 635 nm fluorescence scan, primary screen (AID 1107); conditions: INHBA, higher = more signal;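 note: mouse activin A protein probed at 4.33 µg/mL on printed slides; score merges bound-protein fluorescence near 667 nm with spot signal-to-noise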

| SMILES | composite z-score [1] | composite z-score [2] | composite z-score [3] | z-score [4] | composite z-score [5] | composite z-score [6] | composite z-score [7] | composite z-score [8] | composite z-score [9] | composite z-score [10] |
| --- | --- | --- | --- | --- | --- | --- | --- | --- | --- | --- |
| C[C@@H]1CC[C@H]2C(=O)O[C@H](COc3ccc(C(C)(C)C)cc3)CN2[C@H]1c1ccc(Br)cc1 | 0.751 | -0.136 | -0.299 | 0.148 (inactive) | -0.0611 | -0.533 | -0.287 | -0.175 | 0.0539 | 0.352 |
| CC(=O)OC[C@H]1O[C@H](C#CCCCc2ccccc2)C=C[C@@H]1OC(C)=O | 0.829 | -0.194 | -0.33 | 0.492 (inactive) | 0.687 | -0.0427 | 0.0559 | 0.556 | 0.3 | 1.03 |
| CC(=O)OC[C@H]1O[C@H](CCON=C[C@@H](C)[C@H](OCc2ccccc2)C(C)C)C=C[C@@H]1OC(C)=O | 0.343 | -0.36 | -0.743 | 0.244 (inactive) | 0.2 | 0.608 | 0.365 | 0.274 | 0.564 | -0.0819 |
| Cc1ccc(S(=O)(=O)N[C@@H]2COC(=O)[C@H](C)COC(=O)CC=C[C@H]2C)cc1 | -0.0259 | -0.291 | -0.589 | 0.159 (inactive) | 0.66 | 0.771 | 0.751 | 1.41 | 1.8 | 1.16 |
| COc1ccc(COC(=O)NN=C2C[C@@H](O)[C@@H](O)[C@@H]3[C@@H]4C(=O)N(c5ccc(F)cc5F)C(=O)[C@@H]4CC[C@@H]23)cc1 | 0.911 | 0.262 | 1.18 | 0.3 (inactive) | -0.665 | -1.53 | -0.076 | -0.267 | -0.69 | 0.532 |
| CC(CCN1CCc2nc(-c3ccccc3)c(-c3ccccc3)cc2C1)=NO[C@H](C)c1cn([C@@H]2COC[C@H]2O)nn1 | 1.1 | -0.182 | -0.432 | 0.611 (inactive) | 0.215 | 0.403 | 0.0515 | 0.343 | 0.0546 | 0.763 |
| COc1ccc(O[C@H]2C=C[C@@H](c3ccccc3)O[C@@H]2COC(=O)CCC(C)=NO[C@H](C)c2cn([C@@H]3COC[C@H]3O)nn2)cc1 | 0.716 | -0.226 | -0.791 | -1.25 (inactive) | 0.39 | 0.387 | 0.562 | 0.706 | 0.583 | -0.298 |
| O=C(CS)NCCCCCNC(=O)[C@H]1C[C@H]2C(=O)N3CCC[C@H]3C(=O)N2[C@H]1c1cccc(OCCO)c1 | 1.17 | 0.0187 | 0.367 | 0.378 (inactive) | 1.35 | 1.32 | 0.194 | 1.41 | 1.57 | 1.3 |
| C[C@@H]1C=CCC(=O)OC[C@H](C)C(=O)N[C@@H](C)C(=O)OC1 | 0.57 | -0.242 | -0.791 | -0.586 (inactive) | 0.336 | 0.252 | 0.282 | 0.413 | 0.814 | -0.658 |
| CO[C@H]1COC(=O)[C@H](C)COC(=O)CC=C[C@@H](C)[C@H](OC)COC(=O)CC=C[C@@H]1C | 0.864 | -0.466 | -1.28 | 0.0172 (inactive) | 0.207 | 0.432 | 1.47 | 1.32 | 1.02 | 1.28 |
| CO[C@@H]1COC(=O)[C@H](C)NC(=O)[C@@H](C)COC(=O)CCC[C@H]1C | 0.957 | -0.122 | -0.554 | 0.494 (inactive) | 0.721 | 0.115 | 0.429 | 1.11 | 0.705 | -0.0431 |
| C[C@@H](c1ccccc1)N1C(=O)[C@H]2[C@H]3[C@H](O)[C@H](O)CC(=NOC[C@@H](O)COCc4ccco4)[C@@H]3CC[C@H]2C1=O | 0.693 | -0.349 | -0.402 | -0.115 (inactive) | -0.953 | -0.468 | -0.0809 | -1.31 | -1.03 | -0.365 |
| O=C1[C@H]2[C@H]3[C@H](O)[C@H](O)CC(=NO[C@@H]4O[C@H](CO)[C@@H](O)[C@H](O)[C@H]4O)[C@@H]3CC[C@H]2C(=O)N1c1ccc(F)cc1F | 0.406 | -0.157 | -0.445 | -0.244 (inactive) | 0.794 | 0.703 | 0.541 | 0.608 | 0.451 | -0.114 |
| COCCOC(=O)N1C(=O)[C@@]2(c3cc(C#CCNC(N)=O)ccc31)[C@H](c1ccccc1OCCO)N1[C@H](c3ccccc3)[C@H](c3ccccc3)OC(=O)[C@H]1[C@@H]2C(=O)N1CCN(c2ncccn2)CC1 | 1.61 | 0.376 | 0.702 | -0.099 (inactive) | 1.15 | 0.375 | 0.315 | 0.623 | 0.0239 | 1.35 |
| O=C1C2C=CC(C(O)c3ccc([N+](=O)[O-])cc3)N(Nc3ccc([N+](=O)[O-])cc3)C2C(=O)N1c1ccccc1 (stereo not given) | 0.867 | 0.969 | 0.539 | -0.291 (inactive) | 0.818 | 1.29 | 0.301 | 0.255 | -0.12 | 0.69 |
